# Experimental data taken from PubChem BioAssay (NCATS).
# Results filed as inconclusive are left out. Active and inactive are the calls of the source. Unless noted, the call rests on the fitted dose curve; in most records, active means well fitted cell-killing curve with a large enough effect; inconclusive means small, poorly fitted or top-dose-only effect; inactive means flat fitted curve, though single readings scatter.
# Tests used:
# [1] = Cell Viability - LYMP2-006 (AID 978); further: on the % scale 0 is the no-effect control and ±100 the full control effect; nearly all actives have a fitted effect of over 60% in size
# In short: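 Cells are seeded at 2500 per well and rested 5 hr at 37 C. Compounds are added across a concentration series for 24 hr at 37 C, after which ATP is quantified by luciferase luminescence.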
# [2] = Cell Viability - LYMP2-007 (AID 979);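 further: cells exposed to compound for 24 h before reading; 0% = DMSO only and the negative end = 92 µM tetraoctylammonium bromide; nearly all actives have a fitted effect of over 60% in size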
# In short: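 Human lymphoblastoid LYMP2-007 cells (2500/well) preincubated 5 h at 37 C, then treated 24 h at 37 C in complete medium. Viability by CellTiter-Glo ATP luminescence after 30 min at room temperature; AC50 from Hill fits.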
# [3] = Cell Viability - LYMP2-008 (AID 980); further: on the % scale 0 is the no-effect control and ±100 the full control effect; nearly all actives have a fitted effect of over 60% in size
# In short: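 LYMP2-008 lymphoblastoid cells (2500/well) plated 5 h, then treated 24 h at 37 C in complete medium. Viability read as intracellular ATP by CellTiter-Glo luminescence after 30 min at room temperature; AC50 from Hill fits.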
# [4] = Cell Viability - LYMP2-010 (AID 981); further: on the % scale 0 is the no-effect control and ±100 the full control effect; nearly all actives have a fitted effect of over 55% in size
# In short: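 Human lymphoblastoid LYMP2-010 cells (2500/well) treated 24 h at 37 C in complete medium; viability read as intracellular ATP by CellTiter-Glo luminescence. AC50 from Hill fits of concentration-response data; tetraoctylammonium bromide positive control.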
# [5] = Cell Viability - LYMP2-012 (AID 982);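 further: cellular ATP by luciferase luminescence where a drop means cytotoxicity; cells exposed to compound for one day before reading; 0% = DMSO only and full loss = 92 µM tetraoctylammonium bromide; nearly all actives have a fitted effect of over 55% in size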
# [6] = Cell Viability - LYMP2-014 (AID 983);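 further: plate controls were DMSO only for no effect and 92 µM tetraoctylammonium bromide for full effect; nearly all actives have a fitted effect of over 50% in size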
# In short: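 LYMP2-014 human lymphoblastoid cells, 2500/well, treated 24 h at 37 C in complete medium; viability by CellTiter-Glo ATP luminescence after 30 min at room temperature. AC50 from Hill fits of qHTS concentration-response; tetraoctylammonium bromide positive control.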
# [7] = Cell Viability - LYMP2-016 (AID 984); further: on the % scale 0 is the no-effect control and ±100 the full control effect; nearly all actives have a fitted effect of over 55% in size
# In short: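 Cells were seeded at 2500 per well and rested 5 hr before a 24 hr compound exposure at 37 C. Viability was then gauged as cellular ATP by luciferase luminescence, with AC50 values fitted to the Hill equation.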
# [8] = Cell Viability - LYMP2-018 (AID 985);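 further: plate controls were DMSO only for no effect and tetraoctylammonium bromide at 92 µM for full effect; nearly all actives have a fitted effect of over 50% in size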
# In short: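 Human lymphoblastoid LYMP2-018 cells, 2500/well, settled 5 hr at 37 C then exposed to compound 24 hr at 37 C; intracellular ATP measured by CellTiter-Glo luminescence. AC50 from Hill-equation concentration-response fits.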
# [9] = Cell Viability - LYMP2-020 (AID 986);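 further: plate controls were DMSO only for no effect and tetraoctylammonium bromide at 92 µM for full effect; nearly all actives have a fitted effect of over 55% in size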
# In short: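 Human lymphoblastoid LYMP2-020 cells (2500/well) preincubated 5 h at 37 C, then treated 24 h at 37 C. Viability measured as intracellular ATP by CellTiter-Glo luminescence after 30 min at room temperature; AC50 from Hill fits.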
# [10] = Cell Viability - LYMP2-022 (AID 987)
# In short: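 LYMP2-022 lymphoblastoid cells (2500/well, complete medium) were treated with compounds for 24 hours at 37 C; intracellular ATP was then read by CellTiter-Glo luminescence after 30 min at room temperature. AC50 values were derived from Hill-equation fits.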
# [11] = Cell Viability - LYMP2-024 (AID 988);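 further: plate controls were DMSO only for no effect and 92 µM tetraoctylammonium bromide for full effect; nearly all actives have a fitted effect of over 60% in size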
# In short: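 Human lymphoblastoid LYMP2-024 cells (2500/well) rested 5 hr, then treated with compound for 24 hr at 37 C in complete medium. Viability was measured as intracellular ATP by CellTiter-Glo luminescence. AC50 values came from Hill-equation fits.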
# [12] = Cell Viability - LYMP2-026 (AID 989); further: on the % scale 0 is the no-effect control and ±100 the full control effect; nearly all actives have a fitted effect of over 50% in size
# In short: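 Human lymphoblastoid LYMP2-026 cells, 2500/well, exposed to compound 24 h at 37 C in complete medium. Viability as intracellular ATP by CellTiter-Glo luminescence; AC50 from Hill fits of qHTS concentration-response.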
# [13] = Cell Viability - LYMP1-002 - Assay at 24 hr (AID 993); further: on the % scale 0 is the no-effect control and ±100 the full control effect
# In short: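 Human lymphoblastoid LYMP1-002 cells (2500/well) treated 24 h at 37 °C; viability as intracellular ATP by CellTiter-Glo luminescence. Tetraoctylammonium bromide as positive control; AC50 from Hill-equation fits of qHTS concentration-response.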
# [14] = Cell Viability - LYMP1-002 - Assay at 40 hr (AID 994)
# In short: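 LYMP1-002 human lymphoblastoid cells (2500/well, complete medium) were treated with compounds for 40 hr at 37 C. Intracellular ATP was measured by CellTiter-Glo luminescence, and AC50 values came from Hill-equation fits of concentration-response data; tetraoctylammonium bromide was the positive control.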
# [15] = qHTS Assay for Lipid Storage Modulators (AID 1519; calls by dose curve; on activity change, negative = inhibition: on the % scale 0 is the no-effect control and ±100 the full control effect); conditions: Drosophila S3 cells, BODIPY lipid droplet/cell ratio, laser cytometry, cells loaded with oleic acid
# In short: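 Cells seeded at 5,000 per well were treated with compounds over a concentration series and loaded with oleic acid (400 uM, as added). Lipid droplet fluorescence (488 nm excitation, 500-530 nm channel) was read by laser-scanning cytometry and normalized to 20 uM Triacsin C.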
# [16] = qHTS Assay for Identification of Small Molecule Inducers of Hypoxia Response (AID 2120; active means well fitted curve in the direction sought with a large enough effect in the signal ratio, with a control signal flat, not every such curve was filed as active; the % refers to the signal ratio; further: 0% is about no effect)
# In short: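 HRE-bla ME-180 cells in Opti-MEM with 0.5% dialyzed FBS, pre-plated 4-5 h, then compound titration for 17 h at 37 degrees Celsius. CCF4 loaded 2.5 h at room temperature; 460/530 nm ratio gave %Activity and AC50 for induction.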
# [17] = biological target: Estrogen receptor (Homo sapiens) (UniProt P03372); experiment: qHTS assay for small molecule antagonists of estrogen receptor alpha signaling (AID 588513; active means well fitted curve in the direction sought with a large enough effect in the signal ratio, with a control signal flat, not every such curve was filed as active; the % refers to the signal ratio; further: on the % scale 0 is the no-effect control and ±100 the full control effect)
# In short: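 Fluorescence from CCF4 substrate after 2 h at room temperature gave reporter activity; cells had been exposed to compound and 0.5nM 17-beta-estradiol for 18 h at 37 C. Hill-equation fitting yielded IC50 and maximal response.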
# [18] = qHTS assay for small molecule antagonists of peroxisome proliferator-activated receptor delta signaling (AID 588535; active means well fitted inhibition curve with a large enough effect in the signal ratio, with a control signal flat, not every such curve was filed as active; the % refers to the signal ratio;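 on max response: cells co-treated with a PPAR-delta agonist as stimulator during compound exposure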); conditions: HEK293T PPARd-UAS-bla, beta-lactamase FRET ratio, 18 h; 460 nm channel
# In short: (§1)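 Reporter: UAS-bla under PPAR-delta response element, HEK293T host. Medium: 2% charcoal/dextran FBS. Dosing: titration, 18 hrs, 37 C. Detection: CCF4, 2 hrs RT, 405 ex/460 and 530 em.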
# [19] = biological target: Peroxisome proliferator-activated receptor delta (Homo sapiens) (UniProt Q03181); experiment: as above
# In short: as §1
# Peroxisome proliferator-activated receptor delta (Homo sapiens), sequence (Q03181 whole entry, looked up): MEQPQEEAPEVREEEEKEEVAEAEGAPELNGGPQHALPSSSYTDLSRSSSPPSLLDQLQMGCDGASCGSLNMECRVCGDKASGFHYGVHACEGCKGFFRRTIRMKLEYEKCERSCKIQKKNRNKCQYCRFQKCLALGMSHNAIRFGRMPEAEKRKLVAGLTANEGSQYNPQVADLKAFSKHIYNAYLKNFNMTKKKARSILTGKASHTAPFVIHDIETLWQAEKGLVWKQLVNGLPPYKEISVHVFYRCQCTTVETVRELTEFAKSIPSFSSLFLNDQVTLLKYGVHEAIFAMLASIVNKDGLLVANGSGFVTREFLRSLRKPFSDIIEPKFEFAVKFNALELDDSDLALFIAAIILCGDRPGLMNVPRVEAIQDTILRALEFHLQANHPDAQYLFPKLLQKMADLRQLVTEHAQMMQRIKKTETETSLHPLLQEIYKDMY
# Estrogen receptor (Homo sapiens), sequence (P03372 whole entry, looked up): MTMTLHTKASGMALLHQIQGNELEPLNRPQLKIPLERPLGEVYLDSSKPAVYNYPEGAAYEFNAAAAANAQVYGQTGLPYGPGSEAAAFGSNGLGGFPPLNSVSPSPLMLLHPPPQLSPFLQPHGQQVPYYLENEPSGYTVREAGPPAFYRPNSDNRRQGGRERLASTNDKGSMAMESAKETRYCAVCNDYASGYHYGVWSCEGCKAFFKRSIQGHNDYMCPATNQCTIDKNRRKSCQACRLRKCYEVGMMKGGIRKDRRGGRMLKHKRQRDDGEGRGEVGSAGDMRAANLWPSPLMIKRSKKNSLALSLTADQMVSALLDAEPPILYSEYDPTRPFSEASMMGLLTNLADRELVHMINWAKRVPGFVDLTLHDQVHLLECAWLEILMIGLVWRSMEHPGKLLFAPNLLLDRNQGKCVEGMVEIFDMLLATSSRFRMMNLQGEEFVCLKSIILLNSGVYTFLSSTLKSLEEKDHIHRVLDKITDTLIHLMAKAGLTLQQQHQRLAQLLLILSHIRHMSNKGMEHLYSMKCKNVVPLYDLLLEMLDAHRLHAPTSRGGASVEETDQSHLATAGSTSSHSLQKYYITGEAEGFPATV
smiles,measurement,setting,value
O=C(Nc1ccccc1)Nc1ccccc1,outcome,[1],inactive
same,outcome,[2],inactive
same,outcome,[3],inactive
same,outcome,[4],inactive
same,outcome,[5],inactive
same,outcome,[6],inactive
same,outcome,[7],inactive
same,outcome,[8],inactive
same,outcome,[9],inactive
same,outcome,[10],inactive
same,outcome,[11],inactive
same,outcome,[12],inactive
same,outcome,[13],inactive
same,outcome,[14],inactive
same,"activity change, negative = inhibition",[15]; at 57.5 µM (top of the series),11.8% (inactive)
same,max response,[15]; measured here: cell count channel max response,-3.21%
same,max response,[15]; measured here: lipid channel max response,11.7%
same,outcome,[16],inactive
same,outcome,[17],inactive
same,max response,[18],-7.95%
same,outcome,[19],inactive
